DT40 TDP1 CPT = DT40-hTDP1 cell growth loss with CPT | hit rate 12% among 420,000 | chicken DT40 Tdp1-/-;hTDP1 cells + 20 nM CPT, ATP luminescence, 48 h | AID 686979 | Potency, µM (highest dose often 46.2 µM), most hits filed as inhibitors; note: nearly all actives have a fitted effect of over 55% in size
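Chicken DT40 Tdp1-/- cells stably complemented with human TDP1 were seeded at 400 cells/well in medium containing 20 nM camptothecin, exposed to pin-transferred compounds, and grown at 37 °C for at least 48 hr. Viability was read as ATP luminescence.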
D3 antag = antagonists of human D3 dopamine receptor. P35462. D3R cells, DiscoveRx beta-arrestin luminescence, antagonist mode; hits give low values. max response, negative = inhibition, %. hit rate 2.5% among 360,000; in the data active = max response below about -50%; inconclusive = no clear call, values can overlap the other calls
Target sequence (P35462 whole entry, looked up): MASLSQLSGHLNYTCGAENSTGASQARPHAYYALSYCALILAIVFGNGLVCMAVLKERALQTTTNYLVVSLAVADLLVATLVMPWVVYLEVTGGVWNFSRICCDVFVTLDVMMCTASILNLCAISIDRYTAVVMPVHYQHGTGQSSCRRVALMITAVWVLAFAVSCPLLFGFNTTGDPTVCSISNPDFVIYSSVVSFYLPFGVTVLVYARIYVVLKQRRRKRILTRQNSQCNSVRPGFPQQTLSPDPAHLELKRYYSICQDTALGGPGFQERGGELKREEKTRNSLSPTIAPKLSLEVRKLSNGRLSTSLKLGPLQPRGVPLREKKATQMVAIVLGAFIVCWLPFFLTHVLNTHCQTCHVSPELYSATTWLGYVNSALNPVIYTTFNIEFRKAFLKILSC
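Cells expressing the human receptor were seeded at 1500 cells/well, incubated overnight at 37 degrees C in 5% CO2, then exposed to library compounds with dopamine controls for 90 minutes at 37 degrees C before luminescent detection.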
DT40 TDP1 no CPT = qHTS for Inhibitors of human tyrosyl-DNA phosphodiesterase 1 (TDP1): qHTS in cells in absence of CPT | DT40 Tdp1-/- hTDP1 cells, no CPT, ATP luminescence, 48 h | Potency, µM (titrated, usually from 46.2 µM), most hits filed as inhibitors | hit rate 15% among 420,000 | AID 686978, 2013; note: nearly all actives have a fitted effect of over 55% in size
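Growth of hTDP1-complemented DT40 Tdp1-knockout cells is measured by ATP luminescence after at least 48 hr compound exposure at 37 °C, with DMSO substituting for the 20 nM CPT used in the parallel screen.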
ClpP mod = qHTS Assay for Activators of ClpP. ATP-dependent Clp protease proteolytic subunit (Bacillus subtilis (strain 168)), P80244. purified B. subtilis ClpP, FRET peptide cleavage, 20 min. Potency, µM (titrated, usually from 57.5 µM). hit rate 1.9% among 340,000. AID 651965, 2013; active = well fitted falling curve with a large enough effect; inconclusive = small, poorly fitted or top-dose-only effect; inactive = no such curve, though single readings can be large or run the other way; note: the source files actives as falling curves though it sought activators and does not explain the sign; nearly all actives have a fitted effect of over 65% in size
Target sequence (P80244 whole entry, looked up): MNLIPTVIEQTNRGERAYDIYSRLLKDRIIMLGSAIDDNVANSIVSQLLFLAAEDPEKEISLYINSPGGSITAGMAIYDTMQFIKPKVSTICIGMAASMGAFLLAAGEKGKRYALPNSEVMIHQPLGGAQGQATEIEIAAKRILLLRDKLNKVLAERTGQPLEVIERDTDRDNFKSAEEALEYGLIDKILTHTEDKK
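ClpP 10 microg/mL final, pH 8 Tris/KCl buffer with BSA, glycerol, Tween-20; compound pinned in; FRET-FV substrate; RT 20 min; Ex320/Em430; ΔFRET vs ADEP 5.8 microM, DMSO, no enzyme.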
IL-1B inflam inh = blocks inflammasome-driven IL-1 beta release; THP-1 LPS/ATP IL-1B secretion, AlphaLISA, 16 h; hits give low values; activity change, % at 57.5 µM; hit rate 4.7% among 360,000; AID 743279; in the data active = activity change below about -50%; inconclusive = mostly about -30% to -49%
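Secreted IL-1B measured by AlphaLISA bead assay after 16 h compound exposure of THP-1 cells; compounds (final up to 57.5 uM) added 1 h before LPS (250 ng/mL) and ATP (1.25 mM) stimulation; lower signal means less secretion.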
D3 ag = agonists of human D3 dopamine receptor; P35462; D3R DiscoveRx beta-arrestin cells, luminescence, 90 min; max activation, %; hit rate 0.58% among 410,000; AID 652048; in the data active = max activation above about 30%
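Agonist-mode cell screen: cells plated at 1500/well and incubated overnight at 37 °C, then exposed to library compounds for 90 min at 37 °C. Detection reagent was added for 30–60 min at room temperature, and luminescence was read.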
A number is an active result; - = inactive; ? = inconclusive; . = not tested or not shown; [ ] = dose if it differs, or a comment. Hits are enriched below; roughly 21% of the tested compounds scored in any of these assays. Unless noted, calls come from the whole dose curve; as a rule, active = well fitted inhibition curve with a large enough effect; inconclusive = small, poorly fitted or top-dose-only effect; inactive = flat fitted curve, though single readings scatter.

SMILES	DT40 TDP1 CPT	D3 antag	DT40 TDP1 no CPT	ClpP mod	IL-1B inflam inh	D3 ag
Cc1ccc(NC(=O)CS(=O)CC(=O)N(CC(=O)NC(C)(C)C)c2cccc(C)c2C)cc1 (configuration not stated)	-	-	-	-	-	32.5
O=C(/C=C/NNC(=O)c1ccc(Br)cc1)c1ccccc1	2.9µM	-	4.1µM	-	-	-
O=C(Nc1cccc(S(=O)(=O)NC2=NCCC2)c1)c1cc(-c2ccccn2)nc2ccccc12	23µM	-	16µM	-	-	-
OC(COCc1ccccc1F)CN1CCCCC1 (configuration not stated)	-	-	-	.	-	-
CCc1ccccc1NC1=NCC(=O)N1C1CCCC1	23µM	-	?	-	-	-
CC(CN1CCCCC1)NC(=O)c1scnc1-c1ccccc1 (configuration not stated)	-	-84	-	-	-	-
CCC1CC(/C(C)=N/NC(N)=O)OC1=O (configuration not stated)	-	-	-	.	-	-
CCN(CC)CCn1c2c(c(SCC(=O)Nc3ccccc3Cl)nc1=O)CCC2	-	-	-	-	-52	-
CCCN(CCC)CCNC(=O)c1cc(-c2ccc(Br)s2)nc2ccccc12	18µM	.	?	-	.	-
COc1ccccc1-c1nnc(SC2CCc3ccccc3NC2=O)s1 (configuration not stated)	?	-	?	22µM	-	-
CCc1ccc(C(C#N)=CC=Cc2ccccc2)cc1	?	-	20.6µM	-	?	-
CC1CCCN(C(=O)COC(=O)CNC(=O)c2sc3ccccc3c2Cl)C1 (configuration not stated)	-	-	-	-	-	-
O=C(NNc1cc(Cl)cc(Cl)c1)c1cccs1	?	-	18µM	.	-	-
COc1ccc(/C=C2/SC(=S)N(NS(=O)(=O)c3ccc(C)cc3)C2=O)cc1	-	-	-	.	-56	-
Cc1ccc(C(=O)CCC(=O)OCC(=O)NNC(=O)c2ccc([N+](=O)[O-])cc2)cc1	-	-	-	-	-	-
O=C(Cn1ncc2c([nH]c3ccccc32)c1=O)Nc1ccc(CN2CCCCC2)cc1	?	-	18µM	-	-	-
Cc1cc(NS(=O)(=O)c2ccc(NC(=O)COc3ccccc3C(C)(C)C)cc2)no1	-	-	-	-	-	-
COC(=O)CC1Oc2ccccc2N(Cc2ccc(C)cc2)C1=O (configuration not stated)	16µM	-	26µM	-	-	-
COc1ccc(N2Cc3ccccc3C2=NC(=O)c2cncc(Br)c2)cc1	-	-	-	-	-	-
CCOC(=O)c1c(C)n(C)c2c(C)cc(O)c(OC(C)=O)c12	9.2µM	-	13µM	-	-	-
CCC(=O)NC(=S)NNC(=O)COc1ccc(Br)cc1	-	-	-	.	-	-
CC(=O)c1ccc(OCc2cc([N+](=O)[O-])cc3c2OCOC3)cc1	-	-	-	-	-	-
CN(C)c1ccc(/C=C2\C(=O)/C(=C\c3ccc(N(C)C)cc3)c3ccccc32)cc1	?	.	?	-	.	.
CCn1c(O)c(/C=N/N=C/c2ccccc2)c2ccc(C3=NNC(=O)CC3)cc21	?	-	18µM	-	?	-
CC(=O)Nc1ccc(Sc2ccccc2C(=O)Nc2ccc(F)cc2)cn1	?	-	18.4µM	.	-	-
SMILES	DT40 TDP1 CPT	D3 antag	DT40 TDP1 no CPT	ClpP mod	IL-1B inflam inh	D3 ag
CC1(C)SC(=S)N(NC(=O)Nc2cccc3ccccc23)C1N(O)C(=O)Nc1ccccc1 (configuration not stated)	?	-	16.4µM	-	-	-
COc1ccc(NC(=O)/C=C2\SC(=O)NC2=O)cc1	-	-	-	.	-51	-
CCOC(=O)[C@@H]1[C@H]2COc3cc(OC)ccc3[C@H]2N2C(=O)N(c3ccc(F)cc3)C(=O)[C@@]12C	-	-	?	-	-	-
CNC(=S)N/N=C/c1c(Cl)cccc1Cl	?	-	?	-	-	-
CCOc1ccc(NC(=O)CSc2oc(-c3ccco3)nc2S(=O)(=O)c2ccc(Cl)cc2)cc1	20.6µM	.	?	-	.	-
Cc1cccc(NC(=O)N[C@@H](C)C(=O)O)c1	-	-	-	16µM	-	-
COc1cc2c(C#N)c(N3CCN(c4ccccc4OC)CC3)nc(N)c2c(N)n1	?	-	-	32µM	-	-
COc1ccccc1NC(=O)c1ccc2c(=O)n3c(nc2c1)CCC3	-	-	?	-	-	-
COc1cc(C(=O)COC(=O)c2ccc([N+](=O)[O-])o2)cc(OC)c1OC	-	-	-	-	-	-
CC(C)(C)Cc1c(-c2ccc(Br)cc2)nc2ccc(Br)cn12	?	-	?	-	-	-
COc1cc(SC)ccc1C(=O)OCC(=O)NCC(C)C	-	-	-	40µM	-	-
Cc1[nH]c(=O)c(C#N)c2c1CSC(C)(C)C2	-	-	-	25.1µM	-	-
c1cc2ccc3ccc(-n4cnnn4)c4ccc(c1)c2c34	-	-	?	28µM	?	-
Cn1c(=O)c2c(nc(OCCc3ccccc3)n2C)n(C)c1=O	?	-	-	.	-	-
Cc1cccc(NC(=O)CSc2nnc(-c3cccs3)o2)c1	?	.	?	-	.	-
COc1ccc(-c2cn3c(n2)sc2cc(C(=O)NCC(C)c4ccccc4)ccc23)cc1 (configuration not stated)	?	.	5.8µM	-	.	-
